From PubChem
Only some compounds are listed: those with a hit (about 0.72% of all), similar ones and a draw of the others.
PKA-R1A act = PKA-R1A complex activation. P00514+P68181. PKA-R1A dissociation, Cy5-IP20 fluorescence polarization; scaled: DMSO 0%, 113 µM cGMP 100%. activation, % at 11.4 µM. actives 0.083% (n = 340,000);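 active = percent activation above the mean of all tested compounds plus 3 SD, cut at about 19% in these data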;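 also: higher means more PKAc released from R1A so a rise in polarization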
PKA-R2B activ = PKA-R2B complex activation; P22694+P31323; PKA-R2B holoenzyme dissociation, Cy5-IP20 fluorescence polarization; R2B truncated from residue 108, S112A mutant; 0% DMSO only, 100% 113 µM cGMP; activation, % at 11.4 µM; actives 0.079% (n = 340,000);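 active = activation above a cutoff set at the mean over all compounds plus 3 SD, cut at about 18% in these data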;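 also: higher means more holoenzyme dissociation and a rise in polarization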
Target sequence (P31323 whole entry, looked up, other chains not shown, the tested form may be a part): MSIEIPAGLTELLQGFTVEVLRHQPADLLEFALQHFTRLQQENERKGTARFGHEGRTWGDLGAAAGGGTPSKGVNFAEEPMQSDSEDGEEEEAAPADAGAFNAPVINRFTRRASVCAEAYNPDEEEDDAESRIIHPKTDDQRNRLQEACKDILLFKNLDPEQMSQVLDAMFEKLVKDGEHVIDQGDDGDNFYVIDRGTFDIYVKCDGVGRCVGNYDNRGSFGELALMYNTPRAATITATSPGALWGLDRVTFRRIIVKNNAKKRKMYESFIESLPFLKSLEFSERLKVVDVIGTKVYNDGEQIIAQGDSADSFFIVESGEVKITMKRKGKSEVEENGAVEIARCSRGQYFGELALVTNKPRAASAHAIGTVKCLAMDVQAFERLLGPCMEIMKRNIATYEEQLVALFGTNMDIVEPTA
PolyA inhibitor = yeast polyadenylation inhibition; S. cerevisiae SKY197-pL101 polyadenylation reporter, beta-gal luminescence; efflux-impaired pdr1/pdr3 knockout yeast; score 100 = 6 SD above DMSO; actives 0.02% (n = 300,000); activity score, % at 12 µM; AID 1875;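 active = lowest replicate activity score at least 50, where 100 means six control SD above control mean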;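 also: yeast exposed to compound for 9 h at 30 °C; higher score means more reporter readthrough which indicates perturbed polyadenylation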
Neddylation inh = cullin neddylation inhibition; P61081+Q13564; TR-FRET cullin neddylation, biochemical; calls only at 25 µM; actives 0.58% (n = 360,000); AID 651699; in the data active = inhibition above about 36%
Neddyl conf = cullin neddylation inhibition, confirmation. shares compounds with Neddylation inh. TR-FRET cullin neddylation biochemical assay. calls only at 25 µM. actives 13% (n = 1,800). AID 652217; in the data active = inhibition above about 40%;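 also: neddylation substrate is the cullin 1 ring ligase complex with SKP2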
* hit, by the source's call; i = inactive; . = no result shown; + = active, no number.

SMILES	PKA-R1A act	PKA-R2B activ	PolyA inhibitor	Neddylation inh	Neddyl conf
Cc1nnc(SCC(=O)N(CC(C)C)c2c(N)n(Cc3ccccc3)c(=O)[nH]c2=O)n1N	-7.2	-4.9	2.9	i	.
CCOC(=O)c1nsnc1NCCSC(=N)N	-4.6	-3.4	10.1	+	i
Cc1nn(CC(=O)NCC(C)c2ccccc2)c(=O)c2cc(-c3ccccc3)nn12 (stereo not given)	6.2	-4.5	16.5	i	.
Cn1cncc1C#Cc1ccc2cc(C(C)(C)O)oc(=O)c2c1	11.0	-9.6	.	i	.
COc1cc(NC(=O)CN(C)CCOc2ccccc2)c(C)cc1[N+](=O)[O-]	4.1	8.2	5.6	i	.
CCOc1cc(/C=C/C(=O)Nc2ccc(C(=O)NCCN(CC)CC)cc2)ccc1OCC(C)C	-3.7	3.8	21.4	+	+
COc1ccc(C(=O)NC2CCN(CC(=O)NC3CCCCC3)CC2)cc1	10.5	-8.0	-7.4	i	.
CSc1ccc(CN(C)C(=O)CNC(=O)c2sc3ccccc3c2Cl)cc1	-6.5	-1.7	3.9	i	.
CCOC(=O)c1c(NC(=O)CSc2nc3ccc(C)cc3[nH]2)sc2c1CC(C)(C)NC2(C)C	2.5	0.2	-6.9	i	.
Cc1cccc(NC(=O)CSc2nc3nc4c(cc3c(=O)n2-c2ccccc2)CCCC4)c1	-5.8	-10.6	-0.4	i	.
O=C(Nc1ccc(F)cc1)c1cccnc1NCCc1ccccc1	-2.6	-3.2	-10.1	i	.
COCC1CCCCN1Cc1cn(-c2ccccc2)nc1-c1ccc2c(c1)OCO2 (stereo not given)	-2.7	3.5	7.6	+	i
O=C(Nc1cc(S(=O)(=O)N2CCCCC2)ccc1O)c1ccccc1NS(=O)(=O)c1ccc(F)c(F)c1	-8.2	-14.0	11.9	+	i
CCOc1ccc(-c2nc3scc(-c4cccs4)c3c(=O)[nH]2)cc1	-0.2	-6.2	1.7	+	.
CCCCNC(=O)c1c[nH]c2ccc(S(=O)(=O)N3CCOCC3)cc2c1=O	-8.8	1.7	7.5	i	.
COc1ccccc1N(C(=O)c1snc(C(N)=O)c1N)C(C(=O)NC1CCCC1)c1ccco1 (stereo not given)	10.0	4.6	9.8	+	+
COC[C@@H]1CCCN1[C@H]1CS(=O)(=O)N[C@@H]1COCc1ccccc1	.	.	.	i	.
CC(/C=N/NC(=O)c1ccc(CN2c3cccc4cccc(c34)S2(=O)=O)cc1)c1ccccc1 (stereo not given)	-2.5	1.6	-5.1	.	.
COC(=O)c1ccc(N2CCN(S(=O)(=O)c3ccc(C)cc3)CC2)c([N+](=O)[O-])c1	-4.6	-7.6	-2.8	i	.
CC[C@@H]1Cc2[nH]c(=O)[nH]c(=O)c2[C@H](c2ccc(Cl)cc2)O1	.	.	.	i	.
CC1CCCC(C)N1C(=O)CN1c2cccc3cccc(c23)S1(=O)=O (stereo not given)	-3.9	-5.5	.	+	+
CNc1c(NS(=O)(=O)c2ccc(C(C)(C)C)cc2)c(=O)oc2ccccc12	4.4	-7.0	18.8	+	i
O=C(c1ccc(Cl)cc1)C1C2C(=O)N(c3ccccc3)C(=O)C2C2CCCN21 (stereo not given)	3.8	-3.6	5.7	i	.
COc1ccc2cc3cc(C(=O)N4CCCC(C)C4)oc3nc2c1 (stereo not given)	-0.4	-5.0	-5.9	+	i
COc1ccc(C)cc1N(C(=O)c1snc(C(N)=O)c1N)C(C(=O)NC1CCCCC1)c1ccc(C)o1 (stereo not given)	16.4	3.6	17.5	+	.
SMILES	PKA-R1A act	PKA-R2B activ	PolyA inhibitor	Neddylation inh	Neddyl conf
CCCCc1c(O)n2c(nc3ccccc32)[nH]c1=O	-7.8	-2.2	3.0	+	+
O=C1CC2(CCCCC2)Oc2ccc(Cl)cc21	7.7	1.5	-1.4	+	i
Cc1nn(-c2ccccc2)c(N)c1C1(O)C(=O)N(C(C)C)c2ccccc21 (stereo not given)	-3.2	-6.5	10.3	i	.
N=c1c(C(=O)NCc2ccco2)cc2c(=O)n3ccccc3nc2n1Cc1ccc(Cl)cc1	0.4	1.2	-15.7	+	i
C[C@@H]1[C@H]2[C@@H]3CC[C@@H](C3)[C@H]2CN[C@H]1c1cn(Cc2ccccc2)c2ccccc12	-6.6	-1.2	.	i	.
O=C(Cc1ccc(Br)cc1)Nc1cccc(-c2cn3c(n2)SCC3)c1	-1.1	-5.0	-13.9	i	.
Cc1ccc(C)c2c1[nH]c1ccccc12	-6.2	-8.6	-12.9	i	.
O=C(c1ccccc1)N(CCO)Cc1cc2cc3c(cc2[nH]c1=O)OCCO3	6.7	-5.9	-2.7	+	i
C/C(CCc1ccccc1)=N\NC(=O)C(=O)Nc1cccc(Cl)c1	-10.1	-3.5	3.7	i	.
COc1ccc2oc(=O)c(C(=O)NCCc3ccc(OC)c(OC)c3)cc2c1	5.8	5.5	-20.8	+	i
CSc1ccccc1NC(=O)c1cc2c(=O)n3ccccc3nc2s1	-2.4	0.1	6.9	+	.
CCc1cc2c3c(c(=O)oc2cc1OC(C)C(=O)O)CCCC3 (stereo not given)	-8.5	-5.0	1.7	.	.
N#CC12COC3(CCCCC3C1(C#N)C#N)OC2=N (stereo not given)	-5.6	-0.8	14.0	+	.
c1ccc(-n2cc(CN3CCCC(CN4CCCC4)C3)c(-c3ccc4c(c3)OCO4)n2)cc1 (stereo not given)	-9.5	-16.9	11.4	i	.
O=S(=O)(c1ccc(Cl)cc1)N1c2ccccc2Oc2nc3ccccc3nc21	-12.3	0.8	-11.3	+	i
C/C(=C\C(=S)Nc1ccccc1)Nc1ccc2ccccc2c1	1.8	-17.0	-22.3	i	.
CCOc1ccccc1N1CCN(C(=O)c2ccccc2SCC(=O)N2CCCC2)CC1	-1.3	-4.4	-3.9	i	.
COc1cc(F)ccc1CN1CCC(n2nccc2NC(=O)C2CCOC2)CC1 (stereo not given)	2.4	-3.7	2.8	i	.
O=C(CCNS(=O)(=O)c1ccc(Br)cc1)N1CCN(c2ccccc2O)CC1	-14.1	-16.3	10.0	i	.
COc1ccc(OC)c(C=NNC(=O)c2ccc(NS(=O)(=O)c3cccs3)cc2)c1	.	.	.	+	.
CCN(C(=O)c1ccc2c(c1)OCO2)C1CCS(=O)(=O)C1 (stereo not given)	-10.3	-0.5	16.6	i	.
COCCN(C(=O)COC(=O)/C=C/c1cccc(OC)c1)c1c(N)n(CC(C)C)c(=O)[nH]c1=O	-1.2	-1.3	.	+	.
